Screens: PubChem, The Scripps Research Institute Molecular Screening Center
Hits are enriched below; roughly 4.1% of the tested compounds scored in any of these assays.
DAX1 inh-1: DAX1 (NR0B1) inhibitors on StAR promoter, primary screen, cell-based, luminescence, SF-1 (NR5A1), full-length DAX-1. inhibition, % at 6.8 µM. hit rate 1.1% among 370,000. HEK293T StAR-luciferase reporter, SF-1/DAX-1 repression relief;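 active = inhibition above the mean over all tested compounds plus 3 SD, cut at about 3.6% in these data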;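 also: higher inhibition means more luminescence from relief of DAX-1 repression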
hgDAF-12 ag: H. glycines DAF-12 receptor agonists, primary screen, cell-based, luminescence, HEK293, GAL4 fusion, UAS-luciferase; Nuclear hormone receptor DAF-12 (Heterodera glycines), GAL4 fusion; HEK293 GAL4-hgDAF12 UAS-luciferase reporter, agonist luminescence; normalized to butyrate control; activation, % at 6.8 µM; hit rate 1.8% among 370,000; AID 687014, 2013;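 active = activation above a cutoff set at the mean of all screened compounds plus 3 SD, cut at about 10% in these data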
hcDAF-12 act: H. contortus DAF-12 nuclear receptor activators, primary screen, cell-based, luminescence, HEK293, lit1-tk-luc reporter; HEK293 hcDAF-12 lit1-tk-luc reporter; 0% DMSO, 100% Δ7-dafachronic acid; activation, % at 6.8 µM; hit rate 1.4% among 370,000; AID 652067, 2013;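 active = activation above the mean of all tested compounds plus 3 SD, cut at about 5.5% in these data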
DAX1 inh-2: DAX1 (NR0B1) inhibitors, primary screen, cell-based, HEK293, Gal4-DAX1, luciferase luminescence. Nuclear receptor subfamily 0 group B member 1 (Homo sapiens), P51843. inhibition, % at 6.75 µM. HEK293 Gal4-DAX1 luciferase reporter. AID 504766, 2011. hit rate 0.99% among 340,000;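 active = inhibition above the mean over all tested compounds plus 3 SD, cut at about 4.2% in these data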;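 also: inhibition shows as a rise in luminescence from relieved DAX1 repression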
Target sequence (P51843 207-470 limits assumed): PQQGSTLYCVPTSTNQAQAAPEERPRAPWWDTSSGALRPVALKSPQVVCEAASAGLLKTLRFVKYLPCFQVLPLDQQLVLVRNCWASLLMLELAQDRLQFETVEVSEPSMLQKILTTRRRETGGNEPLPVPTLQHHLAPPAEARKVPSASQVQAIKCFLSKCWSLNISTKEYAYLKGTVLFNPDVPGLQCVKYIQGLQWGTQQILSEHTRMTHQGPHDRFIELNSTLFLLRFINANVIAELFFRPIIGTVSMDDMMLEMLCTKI
ssDAF-12 act: S. stercoralis DAF-12 nuclear receptor activators, primary screen, cell-based, luminescence, HEK293, GRIP1 co-expression, lit1-tk-luc. Nuclear hormone receptor DAF-12 (Strongyloides stercoralis). HEK293 ssDAF-12/GRIP1 lit1-tk-luc reporter; % of 3 µM dafachronic acid response. activation, % at 6.8 µM. hit rate 1% among 370,000. AID 652126, 2013;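 active = activation above the mean over all tested compounds plus 3 SD, cut at about 0.9% in these data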
Of the large screens only hits and unclear results are named; the others gave an inactive call.

CNc1nnc(-c2ccc(N(C)C)cc2)s1	DAX1 inh-1 5.8, hgDAF-12 ag 10.9
COC(=O)[C@]12C[C@H](CC(=O)NCC3CCCCC3)C(=O)N(CCc3ccc(OC)c(OC)c3)C1=C[C@H](COCc1ccccc1)O[C@@H]2C	none (no result: DAX1 inh-2)
O=c1cc(-c2ccccc2)nc(/C=C/c2ccccc2)[nH]1	DAX1 inh-2 5.6
COc1cccc(Nc2nc(C)nc3c2oc2ccccc23)c1	none
Nc1ccc2nc(-c3ccccc3)[nH]c2c1	ssDAF-12 act 1.7
CCN(CCc1ccccc1)c1ccc2c(c1)C1CC2CCN1C(=O)OCc1ccccc1 (centres undefined)	ssDAF-12 act 1.6
Cc1ccc(C)c(NC(=S)NCCc2c[nH]c3ccccc23)c1	none
O=C(CN1CCC(NC(=O)Nc2ccc(Cl)cc2)CC1)Nc1ccc2c(c1)OCCO2	none (no result: DAX1 inh-2)
O=C(NCCCn1ccnc1)c1ccc(Cl)cc1[N+](=O)[O-]	none
Cc1cc(C)nc(Nc2nc3ccccc3o2)n1	none
COC(=O)c1cc2c(c3c4cc(F)ccc4n(S(=O)(=O)c4ccc(C)cc4)c13)C(=O)N(Cc1ccc(C(F)(F)F)cc1)C2	none (no result: DAX1 inh-2)
Cc1ccc(C(=O)Nc2nc(-c3ccccn3)cs2)o1	none
COC(=O)[C@]12CCCCC=C1N(Cc1ccc(OC)cc1)C(=O)[C@@H]2CC(=O)N1CCSCC1	none (no result: DAX1 inh-2)
CC(C)Cc1nnc(NC(=O)CCC(=O)Nc2ccccc2)s1	DAX1 inh-1 3.6
O=C(Nc1c(-c2ccc(F)cc2)nc2ncccn12)c1ccccc1	none (no result: DAX1 inh-2)
CCCCCCCCN1C(=O)[C@@H](CC(=O)NCCCCc2ccccc2)C[C@@]2(C(=O)OC)C1=C[C@H](C(C)(C)C)O[C@@H]2C	none (no result: DAX1 inh-2)
COc1ccc(/C=N/S(=O)(=O)c2cccs2)cc1	ssDAF-12 act 3.0
COC(=O)C1CN(C2CCCC2)CCS(=O)(=O)N1Cc1cn(Cc2ccc(OC)cc2)nn1 (centres undefined)	none (no result: DAX1 inh-2)
C=C(C)CNC(=O)CCc1nnc(C2(c3ccc(Cl)cc3)CCC2)o1	none
CCOC(=O)[C@@]12CN(C(=O)OC(C)(C)C)CC=C1N(Cc1ccc(OC)cc1)C(=O)[C@H]2CC(=O)NCc1cccc2ccccc12	none (no result: DAX1 inh-2)
S=c1[nH]nc(-c2n[nH]c3c2CCC3)n1N=Cc1ccc(OCc2ccccc2)cc1	none (no result: DAX1 inh-2)
CCOc1ccc(-n2c(COc3ccc(C)cc3)nnc2SCC(=O)c2ccc3ccccc3c2)cc1	none (no result: DAX1 inh-2)
Cc1ccc(-c2cccc3[nH]cc(C)c23)s1	none (no result: DAX1 inh-2)
O=C(CSc1ncccn1)NCc1cccc(Cl)c1	hgDAF-12 ag 12.2
Cc1cccc(C2N=C(N)Nc3nc4ccccc4n32)c1 (centres undefined)	DAX1 inh-2 4.8
Fc1ccc(NC(=S)Nc2cccc(Cl)c2)cc1	none
Cc1ccc(CONC(=O)c2ccc(Cl)cc2)cc1	none
C=CCN1C(=O)[C@@H](CC(=O)NCc2ccc(OC)c(OC)c2)[C@]2(C(=O)OCC)CCCCC/C=C/12	none (no result: DAX1 inh-2)
CC1=NN(C(N)=S)C(=O)C1N=Nc1cccc(Cl)c1 (centres undefined)	hcDAF-12 act 6.1
CCNc1nc(NCC)nc(N/N=C(\C)c2ccc(OC)cc2)n1	none
CCN(CC)CCn1c2ccccc2c2cnc(N)c(C#N)c21	DAX1 inh-1 3.9
O=C(Nc1nc(-c2ccccn2)cs1)c1ccc2c(c1)OCCO2	DAX1 inh-1 3.8, hgDAF-12 ag 11
O=[N+]([O-])c1ccccc1NCc1c(O)ccc2ccccc12	hcDAF-12 act 6.3, ssDAF-12 act 1.6
COc1cccc(/C(N)=N/OC(=O)Cc2ccccc2[N+](=O)[O-])c1	DAX1 inh-2 4.7
O=C(Nc1ccccn1)c1ccccc1	DAX1 inh-1 3.9
C[C@H]1CCCN1c1cccc2c1S(=O)(=O)N1CC[C@@H](C1)O2	none (no result: DAX1 inh-2)
CC(C)[C@H](NC(=O)OCc1ccccc1)C(=O)OCC(=O)N1CCCCC1	hgDAF-12 ag 12.2
N#CCCn1cc(/C=C/C(=O)O)c(-c2ccc(F)cc2)n1	DAX1 inh-2 5.4
Cc1cc(OC[C@@H](O)CN2CCC(C(O)(c3ccccc3)c3ccccc3)CC2)ccc1Br	none (no result: DAX1 inh-2)
O=C1c2ccccc2-c2n[nH]c3cccc1c23	none
O=C(NC1CC(=O)c2sccc21)c1ccc(Cl)cc1Cl (centres undefined)	DAX1 inh-1 3.7
CCOC(=O)N1CCN(C(=O)C[C@H]2C[C@@]3(C(=O)OC)C(=C[C@H](C4CCCC4)O[C@@H]3C)N(Cc3ccco3)C2=O)CC1	none (no result: DAX1 inh-2)
Cc1ccnc(NC(=S)N2CCC(Nc3cccc(C(F)(F)F)c3)CC2)c1	none (no result: DAX1 inh-1, DAX1 inh-2)
CC1=CCC(COC(=O)Nc2ccccc2)CC1 (centres undefined)	hgDAF-12 ag 11.0
Cc1ccc(N(CC(=O)Nc2ccc(-c3nc4ccc(C)cc4s3)cc2)S(C)(=O)=O)cc1	DAX1 inh-1 4.4, hgDAF-12 ag 12, ssDAF-12 act 0.9
CCOc1ccc2nc(N3C(=O)CNC3=S)sc2c1	DAX1 inh-2 5.3
COc1ccc2c(c1)c(=O)oc1cc(OCC(=O)NC3CC3)ccc12	none
Cc1[nH]c2ccc(F)cc2c1CCN1C(=O)OC(C)(C)C1(C)O (centres undefined)	DAX1 inh-2 7.3
CCCCOCCCNC(=O)C[C@H]1C[C@@]2(C(=O)OC)C(=C[C@H](C(C)(C)C)O[C@@H]2C)N(CCC2=CCCCC2)C1=O	none (no result: DAX1 inh-2)
Cc1cc(/C=N/NC(=O)c2cccc(F)c2)c(C)n1-c1ccccc1	hgDAF-12 ag 11, DAX1 inh-2 4.5
CC(C)CC(C)NC(=O)c1ccc(C(F)(F)F)cc1 (centres undefined)	DAX1 inh-2 4.7
CC(=O)N1CCN(c2ccc(N3CCN(Cc4ccccc4)[C@@H](C)C3)c(C)c2)[C@H](C)C1	none (no result: DAX1 inh-2)
O=C(NCC1CC1)c1ccc2c3n(nc2c1)-c1ccc(Cl)cc1CO3	hgDAF-12 ag 12
COC(=O)c1cc(N=Cc2c(O)c3ccccc3oc2=O)cc(C(=O)OC)c1	DAX1 inh-2 9.2 (no result: DAX1 inh-1, hgDAF-12 ag, hcDAF-12 act, ssDAF-12 act)
O=C(NNC1=C(C(=O)C(F)(F)F)CCC1)c1cccc(Cl)c1	hgDAF-12 ag 13, DAX1 inh-2 5.2
O=C(CSc1ncccn1)Nc1cc(Cl)ccc1[N+](=O)[O-]	DAX1 inh-2 4.8
Clc1ccc(-c2nnc(N3CCCC3)nn2)cc1	DAX1 inh-2 8.8
O=C(CN(Cc1ccccc1)C(=O)c1csnn1)NCc1ccc2c(c1)OCO2	hcDAF-12 act 5.8
CCOc1ccc2nc(N3CCC(C(=O)NCCCN4CCOCC4)CC3)sc2c1	hgDAF-12 ag 11.8
COc1ccc(C(=O)COC(=O)[C@H](C)NS(=O)(=O)c2ccc(NC(C)=O)cc2)cc1OC	none
